This passage reports growth results from PubChem BioAssay (NCI).

The panel holds about 83,000 compounds, 20% with a hit somewhere; the sample as a whole holds those more often.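 Method: cells in 96-well plates; compound added at one concentration; 48 h incubation; percent growth measured; values under 10 scored active.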 A number with no mark means an inactive call. Activity calls are given as the source filed them.

For the assay, the system named is SK-OV-3 ovarian. Nature of the assay: NCI-60 one-dose screen, 48 h (100 = growth as untreated, 0 = no growth, -100 = all killed). To be noted: 10 µM unless noted.
`Cn1nc(C(F)(F)F)cc1-c1cc(Cl)c(OCc2ccc(Cl)cc2)c(-c2ccc(Cl)c(C(F)(F)F)c2)c1O`: the growth was -7.57% (active).

As to `CC(=O)O[C@H]1[C@H](CC#CC#CC[C@@H]2C[C@]3(C)[C@H]4CC=C5[C@H]6[C@@H](C)[C@H](C)CC[C@]6(C(=O)NCCN(CCN)CCN)CC[C@@]5(C)[C@]4(C)CC[C@H]3C(C)(C)[C@H]2OC(C)=O)C[C@]2(C)[C@H]3CC=C4[C@H]5[C@@H](C)[C@H](C)CC[C@]5(C(=O)NCCN(CCN)CCN)CC[C@@]4(C)[C@]3(C)CC[C@H]2C1(C)C`, the growth was 89.2%.

Take `CC(=O)c1ccc(Nc2nc(Cl)nc(Oc3c(Cl)cccc3Cl)n2)cc1`: the growth is 100%.

`Oc1[nH]c2ccccc2c1/C=c1/ccc2c(c1)N=C(c1ccc(C(F)(F)F)cc1)N=2`: the growth is 82.7%.

In the case of `Brc1cccc(-n2ncc3c(Nc4ccc(-c5nnc(-c6ccccc6)o5)cc4)ncnc32)c1`, the growth is 110%.

Regarding `CCNC(=S)N(Cc1ccccc1)Cc1ccccc1`, the growth was 105%.

As to `COc1cccc(CC(C)=C(c2ccc(OCCCN(C)C)cc2)c2ccc(OCCCN(C)C)cc2)c1`, the growth was -88.6% (active).

For `N[C@@H](CO)C(=O)O`, the growth is 111%.

Turning to `O=C(c1ccc(C(F)(F)F)c(Cl)c1)N(Cc1ccc(Cl)cc1)c1ccc(-c2cc(C(F)(F)F)[nH]n2)c(O)c1`, the growth is -4.32% (active).

With `c1ccc(C(Nc2ccccn2)(c2ccccc2)c2ccccc2)cc1`, the growth was 67.5%.

For `CC[C@H](Nc1nc(N)nc(N)c1Cl)c1nc2cccc(NCc3ccc(C(=O)NO)cc3)c2c(=O)n1-c1ccccc1`, the growth was -14.4% (active).

Consider `N#Cc1nc(-c2ccc(Cl)cc2)cc(-c2ccc(Nc3nc(N4CCCCC4)nc(N4CCCCC4)n3)cc2)c1N`, for which the growth was 90.9%.

Take `C#CC[C@@H]1C[C@]2(C)[C@H]3CC=C4[C@H]5[C@@H](C)[C@H](C)CC[C@]5(C(=O)NCCCCN)CC[C@@]4(C)[C@]3(C)CC[C@H]2C(C)(C)[C@H]1OC(C)=O`: the growth was 109%.

In the case of `Cn1nc(C(F)(F)F)cc1-c1c[nH]c(OCc2ccc(Cl)cc2)c(-c2ccc(Cl)c(C(F)(F)F)c2)c1=O`, the growth is -6.23% (active).

With `COc1ccc(NC(=O)c2ccc(C(F)(F)F)nc2Nc2ccc(Cl)cc2C)cc1Cl`, the growth is 45.4%.

On to `O=C(Cn1nncc1CN1C(=O)CSC1=O)Nc1ccc(F)cc1`, for which the growth is 90.8%.

Take `COc1ccc(NC(=O)/C=C/c2ccc(Cl)c(Cl)c2)cn1`: the growth was 101%.

Take `CCCCNCC(O)c1cc(-c2ccc(C(F)(F)F)cc2)nc(-c2ccc(C(F)(F)F)cc2)c1` (stereo not drawn): the growth was -75.8% (active).

With `CCCc1cc2c(cc1CN(Cc1cc3c(cc1CCC)OCO3)C(=N)OCC)OCO2`, the growth was 92.7%.

Consider `CCCNC(=S)N/N=C(\C)c1ccccn1`, for which the growth was 29.3%.

Regarding `C#CC[C@@H]1C[C@]2(C)[C@H]3CC[C@@H]4[C@H]5C(C(=C)C)CC[C@]5(C(=O)NCCCN5CCN(CCCN)CC5)CC[C@@]4(C)[C@]3(C)CC[C@H]2C(C)(C)[C@H]1OC(C)=O` (stereo partly drawn), the growth was 108%.

Turning to `COc1cc2nccc(Oc3ccc(NC(=O)C4(C(=O)Nc5c(F)cc(F)cc5F)CC4)cc3)c2cc1Oc1ccc(N)cn1`, the growth was 81.3%.

As to `COc1ccc2[nH]c(C(=O)OCc3ccc4cccc(O)c4n3)cc2c1`, the growth was 68.4%.

`CCOCC(O)(c1ccc(Cl)cc1)c1ccc(Cl)cc1`: the growth was 105%.

On to `Cc1cc(C)cc(NC(=O)Cn2nncc2CN2C(=O)CSC2=O)c1`, for which the growth was 92.5%.

`Cc1ccc(NC(=O)Cn2nncc2CN2C(=O)CSC2=O)cc1C`: the growth is 89.7%.

Turning to `COC(=O)/C=C/c1cc(OC(C)=O)c2c(c1)[C@@H](C(=O)OC)[C@H](c1ccc(OC(C)=O)c(OC(C)=O)c1)O2`, the growth is 36.4%.

Regarding `N=c1n(Cc2ccccc2)c(N)cc(=O)n1Cc1ccccc1`, the growth was 21.4%.

`CC(C)[C@H](CN)NC[C@H](C)NS(=O)(=O)c1ccc(C(C)(C)C)cc1`: the growth is 105%.

For the compound `COc1ccc(/C(=C\c2ccc3c(c2)OCO3)C(=O)Nc2nc3ccccc3s2)cc1`, the growth was 97.8%.

As for `Cc1ccc(-c2cnc3sc4ccc(Cl)cc4n23)cc1`, the growth was 75.7%.

Regarding `COc1cc(C2Nc3ccccc3S2)cc(CN2CCOCC2)c1O` (stereo not drawn), the growth was 83.3%.

For the compound `CC1=C(O)C(=O)C(c2c(C)cc(C)c(Br)c2C)=C(O)C1=O`, the growth was 88.3%.
